Assay outcomes deposited in PubChem BioAssay by several laboratories.
Sampled rows, rich in hits. Any-hit rate of the full collection: about 2.1%.
PLAP activator: activates human placental alkaline phosphatase | actives 1.2% (n = 96,000) | activation fold at 20 µM | purified PLAP enzyme, luminescent substrate read-out; hits give high values | P05187; in the data active = activation fold above about 2
IL1B NFkB pot: enhances IL-1B driven NFkB nuclear translocation; HUVEC IL-1B NFkB p65 nuclear translocation imaging; activation, % at 2 µM; actives 0.3% (n = 94,000);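 active = activation above 40%, about the mean plus 3 SD, also judged a hit on visual image review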;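 also: percent activation is computed from the nuclear over cytoplasmic p65 intensity ratio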
IL1B cytotox: HUVEC cytotoxicity counter-screen, IL-1B stimulated; HUVEC cell count loss, Hoechst imaging; cell count reduction, % at 2 µM; actives 0.41% (n = 94,000);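 active = cell count reduction more than 3 SD above the screen-wide mean, cut at about 70% in these data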
TNAP act mid DEA: activators of human TNAP at intermediate phosphate acceptor; P05186; purified TNAP, CDP-star luminescence, 100 mM DEA, 30 min; hits give high values; scale: 0 levamisole-inhibited, 1 vehicle-only enzyme; activation factor at 20 µM; 64,000 tested, under 10 active; AID 813;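 active = activation factor of at least 2 at 20 µM, relative to controls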
Target sequence (P05186 whole entry, looked up): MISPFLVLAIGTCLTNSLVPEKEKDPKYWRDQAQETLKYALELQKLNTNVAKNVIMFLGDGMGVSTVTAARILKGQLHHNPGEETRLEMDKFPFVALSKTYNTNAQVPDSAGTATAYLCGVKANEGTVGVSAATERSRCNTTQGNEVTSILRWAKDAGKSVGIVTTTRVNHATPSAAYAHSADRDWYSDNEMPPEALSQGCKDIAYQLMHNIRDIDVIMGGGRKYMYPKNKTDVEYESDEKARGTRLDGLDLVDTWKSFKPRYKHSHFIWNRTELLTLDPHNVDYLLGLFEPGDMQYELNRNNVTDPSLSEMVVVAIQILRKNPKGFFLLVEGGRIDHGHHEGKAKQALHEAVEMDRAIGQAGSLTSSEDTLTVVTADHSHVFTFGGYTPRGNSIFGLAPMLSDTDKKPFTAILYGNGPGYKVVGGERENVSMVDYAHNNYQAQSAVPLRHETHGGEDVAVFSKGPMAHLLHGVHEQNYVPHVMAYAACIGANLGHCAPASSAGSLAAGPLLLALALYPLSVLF
NFkB transloc inh: blocks IL-1B driven NFkB nuclear translocation in HUVEC cells. HUVEC IL-1B NFkB p65 nuclear translocation imaging. inhibition, % at 2 µM. actives 0.43% (n = 94,000). AID 796;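 active = inhibition above about 30% together with a positive call from visual inspection of the well image, limit read from the data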;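 also: nuclear over cytoplasmic p65 intensity ratio measured by imaging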
Hits are given with their value; - = inactive; . = not tested or not shown.

SMILES	PLAP activator	IL1B NFkB pot	IL1B cytotox	TNAP act mid DEA	NFkB transloc inh
CC1=C(C(=O)NCc2ccccn2)C2(CCC(C)CC2)OC1=O (configuration not stated)	-	-	-	-	-
Cc1cnc(-c2nnc(N(C)C(=O)c3ccncc3)s2)cn1	.	.	.	-	.
CCOC(=O)CC1Sc2ccccc2NC1=O (configuration not stated)	-	-	-	-	-
Cc1cccc(NC(=S)NNC(=S)NCc2ccccc2)c1	-	-	-	.	-
CCCCNC(=O)CN(C1CCCCC1)S(C)(=O)=O	-	-	-	-	-
COc1cc(/C=N\NC(=O)Cn2nnc3ccccc32)cc(OC)c1OC	-	-	-	.	-
COc1ccc(NC(=O)c2cc3c(-c4ccc(OC)c(OC)c4)nn(C)c3s2)cc1OC	2.3	-	-	.	-
Nn1c(SCC(=O)NC(=O)NCc2ccco2)nnc1-c1ccc(OC(F)F)cc1	-	-	-	.	-
Cc1ccc(Nc2nnc(SCC(=O)Nc3ccc(S(=O)(=O)N4CCOCC4)cc3)s2)cc1	-	-	84	.	34
Cc1nn(C(C)C(=O)NNC(=S)Nc2ccc(Cl)cc2)c(C)c1[N+](=O)[O-] (configuration not stated)	2.4	-	-	.	-
O=C1NCC(c2ccccc2)C1C(=O)N/N=C\c1ccc(-c2cccc(Cl)c2Cl)o1 (configuration not stated)	-	-	-	.	-
COC(=O)c1ccc2c(=O)n(CCCCCC(=O)NCc3ccc4c(c3)OCO4)c(=O)[nH]c2c1	-	-	89.8	.	-
CCCC(=O)N1CCN(S(=O)(=O)c2cc(Cl)ccc2OC)CC1	-	-	-	-	-
Cc1ccc(-c2ccc(=O)[nH]n2)cc1	.	-	82.3	.	98.5
Cc1cc(C)cc(OCC(=O)Nc2ccc(F)cc2)c1	-	-	84.5	.	-
CC1(C)CC(=O)C=C(Nc2ccc(C(=O)O)cc2)C1	.	-	-	-	-
COc1cccc(/C=N/NC(=O)c2c(-c3ccccc3)noc2C)c1O	2.2	-	-	.	-
O=C(CSc1ccccn1)Nc1nncs1	.	-	-	.	-
Cc1cccc(Nc2nnc(SCc3cn4ccsc4n3)s2)c1	2.1	-	-	-	-
COc1ccc(NC(=O)C2CCN(S(=O)(=O)c3ccc(OC)c(OC)c3)CC2)cc1	-	-	-	.	-
C1CCC(c2nn3c(-c4n[nH]c5c4CCC5)nnc3s2)CC1	2.3	-	-	-	-
CN(c1cccc(Cl)c1)S(=O)(=O)c1cccc(C(=O)NC2=NCCS2)c1	-	-	-	.	-
Cc1ccc(SCC(=O)NC(=O)NCc2ccco2)cc1C	-	-	-	.	-
COc1ccc(/C(C)=N/NC(=O)c2nc(C)cc(C)n2)cc1	2	-	-	.	-
CN(C)c1ccnc(N(Cc2ccccc2)Cc2ccccc2)c1C#N	-	-	-	.	-
SMILES	PLAP activator	IL1B NFkB pot	IL1B cytotox	TNAP act mid DEA	NFkB transloc inh
Cc1cc(C)nc(Nc2n[nH]c(-c3ccccc3Br)n2)n1	-	-	-	-	-
CCCc1c(O)nc(SCCN(CC)CC)[nH]c1=O	-	-	89.4	.	32.3
CN(C)CCCN1C(=O)C(=O)/C(=C(/O)c2ccc3c(c2)OCO3)C1c1cccnc1 (configuration not stated)	.	-	-	-	-
Cc1ccc(NC(=S)NNC(=O)c2cn(C)nc2C)cc1	2.3	-	-	.	-
Cc1csc(SCC(=O)Nc2ccc(S(=O)(=O)N3CCCC3)cc2)n1	-	-	-	-	-
CCNC(=S)N1CCN(CCN=CC2=C(O)CC(c3ccco3)CC2=O)CC1 (configuration not stated)	-	-	-	.	-
COc1ccc(-c2nnc(SC(C)C(=O)Nc3ccc4c(c3)OCCO4)o2)cc1 (configuration not stated)	2.1	-	-	-	-
COc1ccc(-c2cn3c(C)c(C(=O)NCc4ccc5c(c4)OCO5)sc3n2)cc1	.	-	-	-	-
Cn1c(=O)oc2cc(S(=O)(=O)NCCC(=O)N3CC=C(c4ccccc4)CC3)ccc21	-	-	-	-	-
Cn1c2ccccc2c2ncn(Cc3ccco3)c(=O)c21	-	-	-	-	-
C/C(=N\NC(=O)C1CCCN(S(=O)(=O)c2ccccc2)C1)c1ccncc1 (configuration not stated)	-	-	-	.	-
CCOC(=O)c1c(-c2cccs2)csc1NC(C)=O	.	-	-	.	-
COc1cc(CNCc2ccccn2)ccc1OCc1c(Cl)cccc1Cl	2	-	-	.	-
COc1cc(OC)cc(C(=O)NN2CCCCC2)c1	-	-	-	.	56
C=CCNC(=S)N1CCN(CCN=CC2=C(O)CC(c3ccco3)CC2=O)CC1 (configuration not stated)	-	-	93	.	54
COc1ccc(S(=O)(=O)N2CCCC(C(=O)NC3CCCCC3)C2)cc1 (configuration not stated)	-	-	-	-	-
COc1cc(C(=O)Oc2c(CN3CCOCC3)cc(Cl)c3cccnc23)cc(OC)c1OC	2	-	-	-	-
Cc1cccc(NC(=O)CSc2nnc(-c3ccc(S(=O)(=O)N4CCCC4)cc3)o2)c1	2.1	-	-	-	-
CCN(CC)c1nc(OCCNC(=O)Nc2ccccc2)nc(N(CC)CC)n1	2.1	-	-	.	-
COc1ccc(/C(C)=N/NC(=O)c2ccc(N(C)C)cc2)cc1	-	-	-	.	-
Cc1csc(NC(=O)CNS(=O)(=O)c2cccs2)n1	2	-	-	-	-
Cc1cccc(C)c1NC1=NC2(CCCCC2)N=C(N)N1	-	-	-	-	-
O=c1[nH]c2ccc(Cl)cc2c(-c2ccccc2)c1N1CCOCC1	-	.	.	-	.
COc1ccc(S(=O)(=O)N2CCCC(C(=O)O)C2)cc1 (configuration not stated)	-	-	-	-	34.3
CCc1ccc2nc(NC(=O)c3ccc4c(=O)[nH]c(CN5CCOCC5)nc4c3)sc2c1	2.3	-	-	-	-
SMILES	PLAP activator	IL1B NFkB pot	IL1B cytotox	TNAP act mid DEA	NFkB transloc inh
CN1/C(=C\C(=O)c2ccco2)c2ccccc2CC1(C)C	-	-	-	-	34
Cc1cc2nc(CCN(C(=S)NCC(C)C)C3CCCC3)[nH]c2cc1C	2.4	-	-	.	-
O=C(Cc1ccc(Cl)cc1)Nc1ccc(N2CCN(C(=O)c3ccco3)CC2)c(Cl)c1	2.4	-	-	-	-
CCOC(=O)c1[nH]cnc1C(=O)Nc1ccncc1	2.5	-	-	-	-
COc1ccc2nc(NC(=O)CNS(=O)(=O)c3cccs3)sc2c1	2.5	-	-	.	-
CCCc1[nH]n(-c2nc3ccccc3s2)c(=O)c1C=NCC(C)C	2.1	-	-	.	-
COc1ccc(N(CC(=O)Nc2ccccc2C(=O)NCCc2ccccc2)S(C)(=O)=O)cc1OC	-	-	-	.	-
